Consider 38 compounds from PubChem BioAssay (NCI).

Molecules are shown by their SMILES. About 83,000 compounds went through this panel and 20% of them were active in at least one assay; those are over-represented in the sample as a whole.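 Note: values are percent growth. 100 is the growth of untreated cells, values between 100 and 0 indicate rising inhibition; between -100 and 0 indicates cell death.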 A number with no mark means an inactive call. The source made the active and inactive calls. How the source made its calls: active means growth percent below 10; inactive means the rest.

This assay deals with SK-OV-3 ovarian. The assay is described as follows: NCI-60 one-dose screen, 48 h (100 = growth as untreated, 0 = no growth, -100 = all killed). The settings on record: 10 µM unless noted.
`N/C(=N\C(N)=N\c1nc2ccccc2s1)c1cccc(Cl)c1`: the growth was 98.3%.
In the case of `CCOC(=O)[C@@H](C)C[C@H](Cc1ccccc1)NC(=O)c1csc([C@@H](C[C@H](C(C)C)N(C)C(=O)[C@@H](NC(=O)[C@H]2C[C@H](O[Si](C)(C)C(C)(C)C)CCN2C)C(C)C)OC(C)=O)n1` it was -2.86% [9.25 µM] (active).
As to `COC(=O)/C=C1\S/C(=N\NC(=O)c2cc3ccc2/C=C\c2ccc(cc2)/C=C\3)N(c2ccccc2)C1=O`, the growth was 135%.
The value for `NNC(=O)c1ccc(-n2nc(-c3ccccc3)c3ccccc32)cc1` was 98.9%; that for `NC(=NCCCOc1ccc(F)cc1)Nc1ccc(I)cc1` was 81.8%.
Regarding `N#CC1C(C#N)C(C(=O)c2ccc(Br)cc2)N2c3ccccc3C=CC12` (stereo not drawn), the growth is 79.4%.
In the case of `CCN1C(=O)/C(=C/C(=O)OC)S/C1=N\NC(=O)c1cc2ccc1/C=C\c1ccc(cc1)/C=C\2` it was 125%.
On to `COc1ccccc1/C=C1\Oc2cc(OCCN3CCCC3)ccc2C1=O`, for which the growth is 98.2%.
In the case of `Cc1cc2nc3c4ccc(Br)cc4n(CCN(C)C)c3nc2cc1C` it was 33.8%; in that of `C/C(=N\Nc1cc(C)nc2ccc(Br)cc12)c1ccc([N+](=O)[O-])cc1`, 84.1%; in that of `COc1cc(C2C3CC4CCCC[C@H]4N3[C@@]3(C(=O)Nc4cc(Cl)ccc43)C2C(=O)c2nc3ccccc3[nH]2)cc(OC)c1OC` (stereo partly drawn), 94.3%.
The value for `O=C1OC(Cc2ccccc2)C1c1ccccc1` (stereo not drawn) was 121%; that for `CC(Oc1ccc(C(=O)O)cc1C(F)(F)F)c1ccc(Oc2ccccc2)cn1` (stereo not drawn) was 124%; that for `CC(Sc1nc2ccccc2c(=O)n1CCc1ccc(S(N)(=O)=O)cc1)C(=O)Nc1ccc(Cl)cc1` (stereo not drawn) was 125%.
In the case of `CC1=CCC(OC(=O)C(C)(O)CCC(O)(C(=O)OC2(C)C=CC(O)(C(C)C)CC2)C(C)C)(C(C)C)CC1` (stereo not drawn) it was 105%; in that of `ClC1=C(Br)C(Br)(Br)C(=C(Br)Br)C1(Br)Br`, 118%; in that of `C=C1C(=O)O[C@H]2[C@H]1CC/C(CNC(=O)C(C)c1ccc(CC(C)C)cc1)=C\CC[C@@]1(C)O[C@@H]21` (stereo partly drawn), 88.1%.
For the compound `CCCCCN1C=C/C(=C\C(=O)N2CCCc3ccccc32)c2ccccc21`, the growth is 95%.
Turning to `N#Cc1cc(-c2nc3ccccc3s2)c(=O)n(NS(=O)(=O)c2ccccc2)c1N`, the growth was 90.3%.
Take `CCCOc1ccc(/C=N/Nc2cc(C)nc3ccc(Cl)cc23)cc1`: the growth is 89.1%.
In the case of `Cc1cccc(NC(=O)Nc2ccc(-n3cnc4cc(-c5ccc(O)cc5)ccc43)cc2)c1` it was 60.3%.
The value for `O=c1c2c(c(=O)n1O)c1c3ccc[nH]c3nc1c1nc3[nH]cccc3c12` was 89.2%; that for `O=C(CNCCN1CCOCC1)N1c2cccc3cccc(c23)N(C(=O)CNCCN2CCOCC2)C1c1cn(-c2ccccc2)nc1-c1cccc([N+](=O)[O-])c1` was 109%.
In the case of `O=Cc1cc2ccccc2nc1Oc1ccc(C(F)(F)F)cc1` it was 81.5%; in that of `COc1ccc(C(=O)/C=C/c2cc3ccccc3n3nnnc23)cc1`, 102%.
As for `CN1CCN(C(=O)[C@]23CCC(C)(C)C[C@H]2C2=CC[C@@H]4[C@@]5(C)C/C(=C/c6cccnc6)C(=O)C(C)(C)[C@@H]5CC[C@@]4(C)[C@]2(C)CC3)CC1`, the growth is 83.8%.
The value for `CCN(CC)c1ccc(/C=N/NC(=O)CSc2nc3ccccc3c(=O)n2CCc2ccc(S(N)(=O)=O)cc2)c(O)c1` was 41.1%; that for `CCCCCCNC(=O)Nc1ccc2cc3ccc(NC(=O)NCCCCCC)cc3nc2c1` was 13.2%; that for `CCNC(=O)Oc1ccc(/C(=C(\C)c2ccccc2)c2ccc(OCCN(CC)CC)cc2)cc1` was 83.9%.
With `CC/C(=C\c1ccc(OC)cc1)C(=O)c1ccc(OC)cc1`, the growth is 106%.
For `CCc1ccc(CNc2ccc(N3CCOCC3)c(C(=O)O)c2)cc1`, the growth is 103%.
Take `Cc1ccc(NS(=O)(=O)c2ccc(-c3cnc(C4CC4)o3)cc2)cc1C(F)(F)F`: the growth was 86.8%.
In the case of `C/C(=N\NC(=O)CSc1nc2ccccc2c(=O)n1CCc1ccc(S(N)(=O)=O)cc1)c1ccccn1` it was 20.8%; in that of `C=C(CBr)[C@@H]1CC[C@]2(COC(C)=O)CC[C@]3(C)[C@H](CC[C@@H]4[C@@]5(C)CCCNC(C)(C)[C@@H]5CC[C@]43C)[C@@H]12`, 72.5%.
With `COc1ccc(C(=O)Nc2cccc(C3CCc4c(cc(OC)c(OC)c4OC)O3)c2)cc1` (stereo not drawn), the growth is 51.6%.
In the case of `N=C(N)c1ccc(OCCCCCCCCCCOc2ccc(C(=N)N)cc2)cc1` it was -91.4% (active); in that of `COc1cc2nc(-c3ccc(Cl)cc3)cc(OCCCN3CCOCC3)c2cc1OC`, 68.4%.
For the compound `Brc1ccc2[nH]cc(-c3cncn3CCc3ccccc3)c2c1`, the growth was 64.9%.
